An excerpt weighted towards active compounds, which were near 4.5% of everything screened.
Rce1 inhib – inhibitors of yeast Ras-converting enzyme; Q03530; yeast membranes, quenched prenylated peptide cleavage fluorescence; calls only; 0.27% of 290,000 active;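 active means fall in fluorescence gain of 50% or more versus controls, with final raw signal at or below 3038400; inconclusive means same 50% fall but final raw signal above 3038400; inactive means fall in fluorescence gain under 50%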;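 further: plate controls were neutral control wells for no effect and wells lacking membranes for full effect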
GRK2 aptamer HTS – human GRK2 inhibition via aptamer displacement; P25098; bead flow cytometry, FAM-aptamer displacement from GRK2; inhibition of aptamer binding, % at 10 µM; 0.59% of 330,000 active; AID 488847;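 active means inhibition of aptamer binding above 40%, roughly 3 SD of noise, on plates passing a quality check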;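 further: median bead fluorescence of bound FAM aptamer so fluorescent compounds give negative values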
Rtt109 HAT inh – inhibitors of Candida albicans Rtt109/Vps75 histone acetyltransferase. Q5AAJ8. inhibition, % at 34.9 µM. 0.16% of 330,000 active. AID 540336. purified Rtt109/Vps75, ThioGlo CoA-SH fluorescence, 4 h;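 active means inhibition of at least 50% in every replicate; inconclusive means best replicate reaches 50% inhibition but some replicates fall short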
HDAC3 inhib – blocks human histone deacetylase 3; recombinant HDAC3, fluorogenic peptide/trypsin coupled, fluorescence; inhibition, % at 8.3 µM; 0.15% of 320,000 active; in the data active means inhibition above about 26%, passing the limit was not always enough; inconclusive means no clear call, values can overlap the other calls
Target sequence (O15379 whole entry, looked up): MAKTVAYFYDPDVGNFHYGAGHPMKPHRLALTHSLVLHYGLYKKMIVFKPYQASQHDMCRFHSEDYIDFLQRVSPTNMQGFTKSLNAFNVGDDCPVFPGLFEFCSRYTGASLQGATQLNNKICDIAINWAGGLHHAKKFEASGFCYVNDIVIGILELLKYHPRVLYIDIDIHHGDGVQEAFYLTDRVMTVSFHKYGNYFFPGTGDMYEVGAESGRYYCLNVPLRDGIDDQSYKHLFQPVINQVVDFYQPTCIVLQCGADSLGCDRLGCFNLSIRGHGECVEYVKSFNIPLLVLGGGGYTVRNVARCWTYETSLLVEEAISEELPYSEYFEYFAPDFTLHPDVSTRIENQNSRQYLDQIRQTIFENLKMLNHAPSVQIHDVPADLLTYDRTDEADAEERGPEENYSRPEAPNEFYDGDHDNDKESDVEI
Efflux pump inh – antifungal efflux pump inhibition, Nile Red retention; S. cerevisiae Candida pump triplex; inhibition, % at 10 µM; 0.44% of 330,000 active;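 active means plate passing quality check with inhibition over a set limit, or well fluorescence over plate mean plus 4 SD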;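 further: Nile Red retained in pooled yeast measured as flow cytometry median fluorescence; 0% = buffer negative control and 100% = Enniatin B positive control; higher means more Nile Red kept so more efflux inhibition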
ALR inh – human ALR oxidase inhibition via reduced H2O2. inhibition, % (test concentration not listed). P55789. purified ALR, DTT oxidation, H2O2 HRP-luminol luminescence. 3.8% of 290,000 active. AID 485317;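 active means mean replicate inhibition above about 79%, with every replicate also reaching it, limit read from the data; inconclusive means only one of the two criteria met; inactive means mean below limit and not every replicate reaching it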
Target sequence (P55789 whole entry, looked up): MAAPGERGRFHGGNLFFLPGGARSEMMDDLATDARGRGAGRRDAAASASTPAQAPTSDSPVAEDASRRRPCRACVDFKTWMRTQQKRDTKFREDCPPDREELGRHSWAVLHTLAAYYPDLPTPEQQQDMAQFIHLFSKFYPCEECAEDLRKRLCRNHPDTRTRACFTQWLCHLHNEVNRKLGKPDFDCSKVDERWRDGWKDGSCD
Active calls of the source: *; i = inactive; ? = inconclusive; . = no result given; + = active, no number.

SMILES	Rce1 inhib	GRK2 aptamer HTS	Rtt109 HAT inh	HDAC3 inhib	Efflux pump inh	ALR inh
COc1ccc(OCc2cc(C(=O)O)c(C)o2)cc1	i	64.0*	.	3.7	0.1	-0.3
Cc1cccc(NC(=O)CN(C)C(C)C(=O)Nc2ccc(S(=O)(=O)N3CCCC3)cc2)c1C (stereo not drawn)	.	.	11.5	.	.	.
CSCCCNC(=S)Nc1ccc(N2CCOCC2)cc1	i	0.0	3.8	-9.6	-0.1	95.0*
Cc1cc(N2CCN(c3ccccc3)CC2)nc(N)n1	i	0.0	-1.0	-1.6	0.0	97.8*
Cc1ccc2c(c1)CCCN2S(=O)(=O)c1cccc(C(=O)Nc2ccccc2C(=O)O)c1	i	6.0	21.2	5.5	0.0	98.1*
Cc1cccnc1NC(=O)C1CCN(S(=O)(=O)c2ccc3c(c2)CCC(=O)N3)CC1	i	0.0	6.1	0.7	0.1	89.8*
COc1cc(C(C(=O)Nc2c(C)cccc2C)N(C)C(=O)c2ccc(-n3cnnn3)cc2)ccc1O (stereo not drawn)	i	5.0	27.0	-4.5	0.0	19.7
Clc1cccc(CSc2nnc(-c3c[nH]c4ccccc34)o2)c1	i	7.0	1.7	9.0	-0.1	-17.9
O=C(COc1ccccc1Cl)NNC(=O)c1ccc(-n2cncn2)c([N+](=O)[O-])c1	.	2.0	-0.6	1.4	-0.1	-23.0
CCN(CC)c1ccc(NC(=O)CN2C(=O)CC(C)(C)S(=O)(=O)c3ccccc32)c(C)c1	i	1.0	0.1	-1.8	0.1	99.4*
Cn1nc(-c2ccc(Cl)cc2)c2cc(C(=O)N3CCOCC3)sc21	i	3.0	14.8	-1.8	-0.2	95.2*
CC(C)CC(COCc1ccc(C(F)(F)F)cc1)N1CCN(C(=O)c2ccc(C(F)(F)F)cc2)CCC1=O (stereo not drawn)	i	0.0	-3.5	39.2*	0.3	-3.0
CCCc1cc(SCC(=O)Nc2c(C)n(C)n(-c3ccccc3)c2=O)n2c(nc3ccccc32)c1C#N	.	0.0	.	-0.8	0.1	98.1*
O=C(CN1C(=O)C2CCCCC2C1=O)Nc1ccccc1N1CCCC1 (stereo not drawn)	i	2.0	19.2	-1.8	0.1	97.3*
O=C(Nc1ccc(S(=O)(=O)Nc2ncccn2)cc1)c1ccc(S(=O)(=O)N2CCCC2)cc1	i	2.0	-3.0	-4.2	-0.2	96.1*
CCC(=NOCc1ccccc1)C(=O)NNS(=O)(=O)c1ccc(C)cc1	.	.	3.6	.	.	.
Cc1cccc(NS(=O)(=O)c2ccc(C(=O)N3CC(C)OC(C)C3)cc2)c1C (stereo not drawn)	i	0.0	-8.7	1.0	-0.1	-3.2
CC(=O)c1c(C)oc(C)c1CSCc1ccc(C(=O)O)o1	i	25.0	-0.2	3.3	-0.1	97.4*
CC(C)(CO)N=Cc1c(O)[nH]c2ccccc12	i	0.0	6.0	4.8	0.0	99.8*
COc1ccc(C(=O)/C=C/c2ccsc2)cc1CSCC(=O)O	i	5.0	10.5	8.2	0.1	98.8*
O=c1[nH]n(Cc2ccccc2)c2ccccc12	i	0.0	3.2	-34.8	0.1	98.6*
Cc1cc(N2CCN(c3ccccc3)CC2)n2ncnc2n1	i	0.0	-10.2	2.4	0.0	97.6*
c1ccc2c(c1)CNc1ccccc1-2	.	.	-6.9	.	.	.
CCSc1ncc(/C=N/Nc2ccc(Cl)cc2)n1C	i	2.0	-1.4	?	-0.1	?
O=C(CC1OC(=O)c2ccccc21)Nc1cc(Cl)ccc1N1CCCC1 (stereo not drawn)	i	0.0	0.5	2.1	0.1	96.7*
SMILES	Rce1 inhib	GRK2 aptamer HTS	Rtt109 HAT inh	HDAC3 inhib	Efflux pump inh	ALR inh
Cc1nn(-c2ccccc2)c(C)c1C(=O)OC(C)C(=O)NC1CCCCC1 (stereo not drawn)	.	0.0	6.2	0.9	0.1	-4.9
Cc1cc(C(=O)NCC(=O)OC(C)C(=O)N2CCOCC2)ccc1[N+](=O)[O-] (stereo not drawn)	.	1.0	13.0	-3.8	0.2	24.1
NC(=S)Nc1ccc(Oc2ccc(NC(N)=S)cc2)cc1	i	0.0	17.2	-1.3	0.0	98.8*
Cc1[nH]n(-c2nc(-c3cccc([N+](=O)[O-])c3)cs2)c(=O)c1C	i	2.0	4.4	2.2	-0.1	96.9*
COc1ccc(C2C(C(C)=O)=C(C)N=c3s/c(=C\c4ccco4)c(=O)n32)c(OC)c1 (stereo not drawn)	i	8.0	0.1	2.8	0.2	-2.3
O=c1cc(CO)[nH]cc1OCc1ccccc1	i	1.0	1.8	-1.5	-0.1	1.3
O=C(N/N=C/c1sc2ccccc2c1O)c1ccccc1	i	0.0	18.8	6.5	-0.2	88.1*
O=[N+]([O-])c1ccc(Nc2ccc(F)cc2)nc1	i	2.0	-0.5	4.9	0.1	-2.7
CCN(CC)S(=O)(=O)c1ccc2c(c1)oc(=O)n2CC(=O)NC1CCCCC1	i	3.0	-3.2	-3.8	0.0	2.4
Cc1oc2cc3oc(=O)c(CC(=O)N[C@@H](C)C(=O)NC(Cc4ccc(Cl)cc4)C(=O)O)c(C)c3cc2c1C (stereo partly drawn)	i	0.0	-7.4	0.4	0.1	97.6*
COc1ccccc1NC(=O)CSc1c2c(nc3ccccc13)CCC2	i	0.0	-11.4	2.1	0.1	98.6*
Cc1cc2sc3nc(=O)n(-c4ccccc4)c(=O)n3c2cc1C	i	1.0	-8.6	2.3	0.0	-0.4
O=C(Nc1nc2ccc(F)cc2s1)C1CCCO1 (stereo not drawn)	i	2.0	11.2	-1.4	-0.2	98.7*
COc1cc2c3c(c1)C(C)CC(C)(C)N3C(=O)C2=O (stereo not drawn)	i	6.0	-3.6	1.7	-0.1	-74.6
CC(=O)Oc1ccc(-c2cccc(C(=O)O)c2)cc1	i	1.0	.	-4.4	0.0	42.2
CCOC(=O)N1CCN(C(=O)CSCc2ccccc2Cl)CC1	i	2.0	.	-1.8	0.0	99.0*
COc1ccc(-n2ccnc(SCC(=O)NCc3ccc(C)cc3)c2=O)cc1Cl	i	0.0	-2.6	3.2	0.0	97.9*
CCCCNC(=O)CS(=O)Cc1nc(-c2cccc(C)c2)oc1C (stereo not drawn)	i	1.0	-2.1	-7.4	-0.1	98.8*
S=c1nc(-c2cc(Cl)ccc2Cl)[nH][nH]1	i	1.0	4.8	5.8	-0.2	-77.3
O=C(Cc1ccccc1F)Nc1ccccc1N1CCCC1	i	5.0	-2.4	-11.5	-1.5	98.2*
Cc1ccc(-c2sc(-c3cccnc3)nc2CC(=O)O)cc1	i	0.0	2.2	2.6	0.1	99.0*
O=C(Nc1ccccc1N1CCCCC1)c1ccccc1F	i	2.0	0.3	7.3	-0.1	37.6
CC(=O)c1c(C)cc(C)c(CSc2nnc(-c3ccco3)o2)c1C	i	3.0	7.9	1.4	0.0	90.0*
C=CCOc1ccc(CNCc2cccnc2)cc1OCC	i	0.0	0.6	-3.9	0.1	94.4*
COc1ccc(-n2nc(C(=O)O)nc2-c2ccccc2)cc1	i	0.0	-3.6	3.5	-0.1	99.8*
O=C1OC(c2ccc(Cl)cc2)=N/C1=C\C=C\c1ccco1	i	4.0	22.3	?	0.1	24.2
CC(Nc1ccc(Br)cn1)c1cc(Cl)ccc1O (stereo not drawn)	i	.	4.9	.	.	.

Compound activity (PubChem)
